# Compound activity: PubChem BioAssay, National Center for Advancing Translational Sciences (NCATS)
# In the library only some 1.1% were active in any assay of this set; here they are far more common.
# FBPA Giardia inh: Giardia lamblia aldolase inhibition. purified Giardia FBPA. Potency, µM (titrated, usually from 59.6 µM), for inactives: at the top dose activity, negative = inhibition, actives largely listed as inhibitors. hit rate 0.71% among 290,000; also: potency is read from the fitted curve at half-maximal effect; % is scaled to controls: 0 for no effect and ±100 for the full control effect; nearly all actives have a fitted effect of over 55% in size
# Target sequence (A8B2U2 whole entry, looked up): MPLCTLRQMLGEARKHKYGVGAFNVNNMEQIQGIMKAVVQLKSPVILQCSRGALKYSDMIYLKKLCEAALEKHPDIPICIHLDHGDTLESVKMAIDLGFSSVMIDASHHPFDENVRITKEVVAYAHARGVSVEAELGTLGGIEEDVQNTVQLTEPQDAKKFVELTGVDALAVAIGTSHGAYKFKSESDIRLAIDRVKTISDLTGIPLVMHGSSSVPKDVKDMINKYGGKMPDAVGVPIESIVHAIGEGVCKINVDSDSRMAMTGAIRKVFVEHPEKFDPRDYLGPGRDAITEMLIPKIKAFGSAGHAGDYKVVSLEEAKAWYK
#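 40 nM FBPA preincubated 10 min at RT with compound (up to 57.5 uM final), then substrate plus GAPDH/TPI/NAD/arsenate coupling and diaphorase/resazurin added. Fluorescence read after 20 min at RT, 525/598 nm.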
# AmpC no deterg: AmpC beta-lactamase inhibition without detergent | P00811 | AmpC nitrocefin hydrolysis, absorbance 480 nm, 0.0001% Triton | Potency, µM (series often up to 57.1 µM), without a hit: at the highest dose activity change, negative = inhibition, actives largely listed as inhibitors | hit rate 0.52% among 330,000 | AID 485341;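 also: potency is read from the fitted curve at half-maximal effect; plate controls were no compound for no effect and no enzyme for full effect; nearly all actives have a fitted effect of over 20% in size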
# Target sequence (P00811 whole entry, looked up): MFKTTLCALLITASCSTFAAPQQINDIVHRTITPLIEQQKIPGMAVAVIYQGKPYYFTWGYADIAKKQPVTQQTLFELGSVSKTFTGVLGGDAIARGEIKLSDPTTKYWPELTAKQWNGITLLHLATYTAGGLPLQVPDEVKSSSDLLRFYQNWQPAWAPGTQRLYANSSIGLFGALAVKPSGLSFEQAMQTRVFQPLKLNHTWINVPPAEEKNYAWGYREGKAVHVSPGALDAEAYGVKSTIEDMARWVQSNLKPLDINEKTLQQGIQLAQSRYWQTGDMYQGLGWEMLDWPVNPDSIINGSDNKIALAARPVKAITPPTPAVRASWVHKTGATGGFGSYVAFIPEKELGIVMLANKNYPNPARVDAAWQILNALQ
#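 20 mM phosphate pH 7.0 + 0.01% (detergent screen) or 0.0001% Triton X-100; 5.3 nM AmpC reagent; cpd preinc 15 min RT; nitrocefin (800 uM stock) to start; A480 q20 s × 4 min; Activity was normalised to no-enzyme and no-compound control wells.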
# SARS PLpro yeast-1: inhibitors of SARS-CoV papain-like protease in yeast | S. cerevisiae expressing SARS-CoV PLpro, growth rescue | Potency, µM (doses to about 32.9 µM), for inactives: top-dose activity, positive = growth rescue, actives largely listed as activators | hit rate 0.19% among 330,000; calls by dose curve; also: potency is read from the fitted curve at half-maximal effect; 0% is about no effect; nearly all actives have a fitted effect of over 55% in size
# AmpC inh detg: AmpC beta-lactamase inhibition with detergent present; P00811; AmpC hydrolysis of nitrocefin, absorbance 480 nm, 0.01% Triton; Potency, µM (titrated, usually from 114 µM), inactives show at the top dose activity change, negative = inhibition, usual class: inhibitors; hit rate 0.041% among 370,000;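 also: potency is read from the fitted curve at half-maximal effect; 0% = no-compound wells and -100% = no-enzyme wells; nearly all actives have a fitted effect of over 25% in size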
#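 AmpC (5.3 nM in the dispensed reagent) in 20 mM phosphate pH 7.0 with 0.01% (detergent screen) or 0.0001% Triton X-100 was preincubated with compounds for 15 min at room temperature. Nitrocefin was then added from an 800 uM solution, and hydrolysis was followed at 480 nm.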
# SARS PLpro yeast-2: Rescues yeast growth by inhibiting SARS-CoV PLpro. shares compounds with SARS PLpro yeast-1. yeast expressing SARS-CoV PLpro, growth phenotype rescue. calls only. hit rate 19% among 1,000. AID 652038; call rule not given here
# Active calls of the source: *; i = inactive; ? = inconclusive; · = no result given; + = active, no number; [ ] = remark or other dose. Unless noted, calls follow the shape of the dose curve; as a rule, active = well fitted curve in the direction sought with a large enough effect; inconclusive = small, poorly fitted or top-dose-only effect, or another doubt; inactive = no such curve, though single readings can be large; an effect the other way counts as inactive or inconclusive.
SMILES,FBPA Giardia inh,AmpC no deterg,SARS PLpro yeast-1,AmpC inh detg,SARS PLpro yeast-2
COc1ccc(S(=O)(=O)NCCN2CCOCC2)c2ccccc12,-8%,-7%,20µM*,-11%,i
Cc1ccc(C2=NC(C)(C)NC2=O)cc1,3%,-9%,?,?,i
CC(=O)Nc1ccc(-c2csc(NCc3ccco3)n2)cc1,0%,-27%,?,-1%,i
CC(=O)Nc1cccc(C(=O)OCc2ccc(C(=O)Oc3ccc(Cl)cc3)cc2)c1,-2%,2%,?,2%,i
O=C(NCc1ccco1)c1ccc(Cl)c(S(=O)(=O)N2CCc3ccccc32)c1,-6%,-11%,?,-14%,i
COc1ccc(C(=O)NC(=S)NNC(=O)c2cnccn2)cc1OC,21%,-25%,4µM*,-1%,?
CC1(OC(=O)C2CCCC2)C(=O)C=C2C=C(c3ccsc3)N(c3cccc(C#N)c3)C=C2C1=O (configuration not stated),-9%[12.9 µM],·,·,·,·
CCN(CC)CCNC(=O)Nc1ccc2c(c1)N(Cc1ccccc1)C(=O)c1ccccc1S2,·,·,·,-4%,·
C=CCc1cccc(/C=N/NC(=O)C(C)Nc2ccc(C)cc2)c1O (configuration not stated),-9%,-57%,?,-3%,i
COc1cc(OC)cc(C(=O)NC(=S)NNC(=O)c2cnccn2)c1,?,-2%,·,0%,i
CCn1nnc(-c2ccccc2NS(=O)(=O)c2ccc(S(=O)(=O)N3CCCCCC3)cc2)n1,-17%,-5%,-7%,-1%,·
CCCN(CCC)S(=O)(=O)c1ccc(NS(C)(=O)=O)cc1,7%,-18%,5%,-5%,·
CCOC(=O)c1sc(=S)n(C)c1NC(=O)c1ccccc1Cl,7%,-19%,22µM*,-1%,i
CCc1nnc(NC(=O)c2ccc(S(=O)(=O)N3CCCc4ccccc43)cc2)o1,?,-46%,20µM*,-6%,i
CCN1CCCC1Cn1c(-c2ccccc2)nc2c(N(CCOC)CCOC)nc(C)nc21 (configuration not stated),1%,·,·,·,·
COC(=O)C[C@H]1c2ccccc2C2=C(C[C@@H](C)[C@H]3C(=O)N(c4ccccc4)C(=O)[C@@H]23)N1C(=O)OC,5%[12.9 µM],·,·,·,·
CN1/C(=C\C(=S)NC(=O)c2ccccc2Cl)C(C)(C)c2ccccc21,-8%,-34%,?,-1%,+
COc1cc(/C=C/C(=O)O)ccc1OS(=O)(=O)c1cc(Br)ccc1C,·,-28%,10µM*,-6%,i
CCC(CC)c1nn2c(=O)cc(COc3ccc(NC(=O)c4ccccc4C)cc3)nc2s1,·,·,·,7%,·
Cc1ccc(NC(=S)/N=C(\N)Nc2nc(C)c3ccccc3n2)cc1C,-1%,-9%,10µM*,7%,+
COc1ccc(OC)c(C2C=C(C34CC5CC(CC(C5)C3)C4)NC(=S)N2)c1 (configuration not stated),10%,-51%,?,-14%,+
Clc1ccc(CNC23CN4CN(CN(C4)C2)C3)c(Cl)c1,-4%,-13%,?,1%,i
CCN(c1cccc(C)c1)S(=O)(=O)c1cccc(C(=O)O)c1,22%,-13%,?,1%,i
COc1ccc2c(c1)OC[C@H]1[C@H]2N2C(=O)CN(Cc3ccc(C)cc3)C(=O)[C@@]2(C)[C@H]1c1ccccc1,·,54%,11µM*,5%,i
Cc1ccc(NC(=O)Cn2cccc2)c(Br)c1,16%,-15%,2.5µM*,-8%,i
SMILES,FBPA Giardia inh,AmpC no deterg,SARS PLpro yeast-1,AmpC inh detg,SARS PLpro yeast-2
COc1ccccc1CCNC(=O)C(=O)NCC(c1ccco1)S(=O)(=O)c1ccccc1 (configuration not stated),·,·,·,4%,·
C=CCNC(=S)NCc1ccccc1,-10%,-7%,0%,-7%,·
COc1ccc(S(=O)(=O)Nc2cccc3c2O[C@H](CN(C)Cc2ccc(Cl)c(Cl)c2)[C@@H](C)CN([C@H](C)CO)C3=O)cc1,·,180%,?,·,?
COc1cccc(OC)c1C1=Nn2c(nnc2-c2ccccc2O)SC1,0%,·,·,·,·
CC(C)(C)OC(=O)C[C@H]1C/C=C\C[C@@H](CC(=O)N[C@@H](CO)Cc2ccccc2)C(=O)NC[C@H](c2ccccc2)OC1=O,·,104%,3.5µM*,·,i
COc1ccc(OC)c(C2=Nn3c(nnc3-c3ccc(OC)c(OC)c3)SC2)c1,-10%,·,·,·,·
Cc1ccc(/C=N/Nc2ccc3ccccc3n2)o1,-21%,-1%,-3%,2%,·
COc1cc(CNCCSc2nnnn2C)ccc1OCc1ccccc1C,·,·,·,0%,·
CC(=O)NC(c1ccco1)c1ccc2cccnc2c1O (configuration not stated),?,-23%,?,?,+
COc1ccccc1C(=O)NCCn1cc(SCC(=O)Nc2ccccc2F)c2ccccc21,·,·,·,-2%,·
CCCC(C(=O)O)N1C(=O)/C(=C/c2cccn2C)SC1=S (configuration not stated),-4%,0%,?,1%,i
CC(=NC(C)C)C1=C(O)CCC1=O,-1%,-7%,?,-10%,i
C=C(C(C)=O)C(O)c1cccc(OC)c1 (configuration not stated),1%,·,·,·,·
COCC(O)CNc1ccccc1 (configuration not stated),-16%,-10%,?,-1%,i
COc1ccc(OC)c(NC(=O)CN(C)S(=O)(=O)c2ccc3[nH]c4c(c3c2)CCCC4)c1,·,·,·,16%,·
Cc1sc2ncnc(N/N=C/c3ccc(O)cc3)c2c1C,-24%,-14%,-27%,-4%,·
CN1C(=O)c2ccc(NC(=O)c3ccc(N4CCCCC4)c([N+](=O)[O-])c3)cc2C1=O,7%,-23%,14µM*,2%,i
COc1cc(C2OC(=O)c3c2ccc(OC)c3OC)ccc1O (configuration not stated),·,1%,6%,-13%,·
CC#CCN1c2ccccc2[C@]23C[C@@H](C(=O)OC)N(S(=O)(=O)c4ccc(C(F)(F)F)cc4)C2=NC(C(=O)OC)=C(C(=O)OC)[C@H]13,0%[12.9 µM],·,·,·,·
CC1(OC(=O)c2cnc3ccccc3n2)C(=O)C=C2C=C3CCCN3C=C2C1=O (configuration not stated),-14%[12.9 µM],·,·,·,·
C=CCn1c(SCC(=O)Nc2cc(C)on2)nc2c([nH]c3ccccc32)c1=O,·,-15%,?,1%,i
CCCCN1CNC(=S)N(Cc2ccccc2)C1,-1%,-17%,?,-9%,i
O=[N+]([O-])c1c(Nc2ccccc2O)ccc2nonc12,?,-30%,-7%,?,·
COc1cc(NC(=O)CCn2c(-c3ccccc3)cc(C(C)=O)c2C)cc(OC)c1,·,·,·,0%,·
Cc1ncc(C23CC4CC(CC(C4)C2)C3)[nH]1,-4%,-19%,13µM*,-15%,i
Cc1ccccc1NC(=O)C1(C)Cc2ccccc2C(=O)O1 (configuration not stated),5%,-29%,?,-7%,?
Cc1ccc(NC(=O)c2cccc(NC(=O)/C=C/c3ccco3)c2)cc1C,-3%,-55%,-20%,?,·
O=C(NC(c1ccc(Cl)cc1)c1cc(Cl)c2cccnc2c1O)c1cccnc1 (configuration not stated),21%,-1%,2.5µM*,-3%,i
